Data reported in the supplement of paper PMC11732987, “Enantioselective OTUD7B fragment discovery through chemoproteomics screening and high-throughput optimisation” (Communications Chemistry, 2025).
A number with no mark means an inactive call.

Key:
Assay in all cases: log2 ratio of Biotin-Ahx-Ub-VS probe labelling (fragment/DMSO); higher = less target engagement (more negative = stronger competition), active = hit call of the paper (q ≤ 0.05, log2 ratio ≤ -1)
Conditions in all cases: compound concentration: 200 uM; treatment time: 3 h
[1] = molecular target: T1, OTUD6B (UniProt Q8N6M0)
T1 sequence (whole entry): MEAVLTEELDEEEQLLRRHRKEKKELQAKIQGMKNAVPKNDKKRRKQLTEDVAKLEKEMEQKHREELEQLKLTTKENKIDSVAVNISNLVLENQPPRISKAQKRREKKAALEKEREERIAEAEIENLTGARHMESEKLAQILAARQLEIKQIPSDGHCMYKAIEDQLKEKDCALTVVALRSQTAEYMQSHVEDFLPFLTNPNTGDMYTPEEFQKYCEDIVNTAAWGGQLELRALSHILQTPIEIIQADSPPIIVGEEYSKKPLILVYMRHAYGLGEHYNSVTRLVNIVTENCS
Outline: (§1)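 HEK293T lysate (495 µg per sample, in Tris/CHAPS/IGEPAL buffer with protease inhibitors) was exposed in triplicate for 3 h to fragment at 200 µM or to vehicle, then to Biotin-Ahx-Ub-VS at 0.5 µM final for 1 h. Labelled DUBs were enriched on NeutrAvidin, digested with LysC and trypsin, and analysed by diaPASEF LC-MS/MS. Spectronaut label-free quantities were normalised to the global median, and values are average log2 ratios of fragment over vehicle from an unpaired t-test. Only proteins with ≥2 unique peptides were used.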

[2] = molecular target: T2, OTUD7B (UniProt Q6GQQ9)
T2 sequence (whole entry): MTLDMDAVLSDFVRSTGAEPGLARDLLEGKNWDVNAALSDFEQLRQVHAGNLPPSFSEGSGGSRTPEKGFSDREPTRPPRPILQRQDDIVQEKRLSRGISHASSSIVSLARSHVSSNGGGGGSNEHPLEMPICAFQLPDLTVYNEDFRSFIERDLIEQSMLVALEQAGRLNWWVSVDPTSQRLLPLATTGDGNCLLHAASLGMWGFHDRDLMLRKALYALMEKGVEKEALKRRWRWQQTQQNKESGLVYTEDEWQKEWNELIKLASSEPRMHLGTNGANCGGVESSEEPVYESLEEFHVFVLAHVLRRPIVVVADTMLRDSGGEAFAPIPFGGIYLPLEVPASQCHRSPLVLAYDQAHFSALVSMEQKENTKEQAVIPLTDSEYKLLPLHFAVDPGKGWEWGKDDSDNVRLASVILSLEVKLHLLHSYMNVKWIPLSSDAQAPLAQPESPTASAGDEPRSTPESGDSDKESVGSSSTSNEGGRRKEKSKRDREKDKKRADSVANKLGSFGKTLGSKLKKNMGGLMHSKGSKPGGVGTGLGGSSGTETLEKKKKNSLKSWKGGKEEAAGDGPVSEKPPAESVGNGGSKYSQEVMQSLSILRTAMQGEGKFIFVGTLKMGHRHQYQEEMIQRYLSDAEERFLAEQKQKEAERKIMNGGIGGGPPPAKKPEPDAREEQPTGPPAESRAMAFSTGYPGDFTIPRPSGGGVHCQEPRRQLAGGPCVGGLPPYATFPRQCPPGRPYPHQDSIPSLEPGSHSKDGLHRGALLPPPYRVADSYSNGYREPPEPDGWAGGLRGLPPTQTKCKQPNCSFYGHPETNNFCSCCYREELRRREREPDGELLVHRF
Outline: as §1

[3] = molecular target: PRPF8 (UniProt Q6P2Q9)
Outline: as §1

[4] = molecular target: T3, PSMD7 (UniProt P51665)
T3 sequence (whole entry): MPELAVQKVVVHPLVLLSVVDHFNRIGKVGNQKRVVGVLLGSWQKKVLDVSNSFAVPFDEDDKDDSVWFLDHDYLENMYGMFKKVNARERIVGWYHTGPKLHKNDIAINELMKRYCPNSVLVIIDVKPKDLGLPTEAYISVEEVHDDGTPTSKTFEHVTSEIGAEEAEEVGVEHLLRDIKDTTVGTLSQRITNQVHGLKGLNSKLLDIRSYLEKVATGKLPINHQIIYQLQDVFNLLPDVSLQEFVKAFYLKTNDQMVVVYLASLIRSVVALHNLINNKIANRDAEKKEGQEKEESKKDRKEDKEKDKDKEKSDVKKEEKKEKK
Outline: as §1

[5] = molecular target: UCHL1 (UniProt P09936)
Sequence of UCHL1 (P09936 whole entry, looked up): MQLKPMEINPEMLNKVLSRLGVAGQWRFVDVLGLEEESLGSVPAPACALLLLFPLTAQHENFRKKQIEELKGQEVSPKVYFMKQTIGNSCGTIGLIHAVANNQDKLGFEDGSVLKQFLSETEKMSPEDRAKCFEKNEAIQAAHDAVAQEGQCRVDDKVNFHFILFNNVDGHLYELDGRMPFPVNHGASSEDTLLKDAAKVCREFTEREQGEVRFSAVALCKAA
Outline: as §1

[6] = molecular target: T4, UCHL3 (UniProt P15374)
T4 sequence (whole entry): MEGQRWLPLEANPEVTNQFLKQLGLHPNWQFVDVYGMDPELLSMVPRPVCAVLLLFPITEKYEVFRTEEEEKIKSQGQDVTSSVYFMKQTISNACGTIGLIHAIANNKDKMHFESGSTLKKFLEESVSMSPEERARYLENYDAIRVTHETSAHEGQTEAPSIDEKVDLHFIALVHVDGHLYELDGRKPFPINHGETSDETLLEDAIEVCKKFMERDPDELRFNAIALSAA
Outline: as §1

[7] = molecular target: T5, UCHL5 (UniProt Q9Y5K5)
T5 sequence (whole entry): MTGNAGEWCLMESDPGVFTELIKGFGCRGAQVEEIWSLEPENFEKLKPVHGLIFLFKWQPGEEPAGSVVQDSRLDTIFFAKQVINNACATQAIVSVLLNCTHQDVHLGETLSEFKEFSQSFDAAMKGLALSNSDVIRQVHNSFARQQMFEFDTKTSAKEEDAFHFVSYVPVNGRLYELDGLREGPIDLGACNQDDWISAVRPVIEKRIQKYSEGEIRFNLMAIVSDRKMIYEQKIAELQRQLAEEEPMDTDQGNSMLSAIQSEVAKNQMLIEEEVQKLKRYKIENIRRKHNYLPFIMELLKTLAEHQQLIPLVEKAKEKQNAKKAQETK
Outline: as §1

[8] = molecular target: USP10 (UniProt Q14694)
Sequence of USP10 (Q14694 whole entry): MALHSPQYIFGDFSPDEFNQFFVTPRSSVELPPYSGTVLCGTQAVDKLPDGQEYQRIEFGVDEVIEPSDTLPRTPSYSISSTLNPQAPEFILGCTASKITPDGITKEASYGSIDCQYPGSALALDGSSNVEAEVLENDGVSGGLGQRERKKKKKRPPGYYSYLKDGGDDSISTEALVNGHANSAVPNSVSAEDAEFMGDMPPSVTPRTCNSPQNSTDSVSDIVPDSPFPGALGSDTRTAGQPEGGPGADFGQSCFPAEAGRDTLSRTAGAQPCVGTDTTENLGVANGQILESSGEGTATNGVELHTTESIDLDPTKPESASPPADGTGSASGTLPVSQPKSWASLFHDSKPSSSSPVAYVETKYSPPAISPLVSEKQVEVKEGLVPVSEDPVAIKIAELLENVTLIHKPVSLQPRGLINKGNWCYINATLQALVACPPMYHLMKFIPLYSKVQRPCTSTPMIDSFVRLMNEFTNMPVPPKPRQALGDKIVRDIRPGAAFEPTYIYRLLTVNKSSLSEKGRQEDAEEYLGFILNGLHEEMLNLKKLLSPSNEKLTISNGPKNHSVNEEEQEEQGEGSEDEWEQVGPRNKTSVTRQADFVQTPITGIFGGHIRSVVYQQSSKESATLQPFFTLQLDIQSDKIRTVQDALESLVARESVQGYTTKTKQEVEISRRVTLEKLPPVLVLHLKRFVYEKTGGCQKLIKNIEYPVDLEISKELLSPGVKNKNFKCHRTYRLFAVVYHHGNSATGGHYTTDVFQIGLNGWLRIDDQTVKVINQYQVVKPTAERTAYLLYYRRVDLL
Outline: as §1

[9] = molecular target: T6, USP15 (UniProt Q9Y4E8)
T6 sequence (whole entry): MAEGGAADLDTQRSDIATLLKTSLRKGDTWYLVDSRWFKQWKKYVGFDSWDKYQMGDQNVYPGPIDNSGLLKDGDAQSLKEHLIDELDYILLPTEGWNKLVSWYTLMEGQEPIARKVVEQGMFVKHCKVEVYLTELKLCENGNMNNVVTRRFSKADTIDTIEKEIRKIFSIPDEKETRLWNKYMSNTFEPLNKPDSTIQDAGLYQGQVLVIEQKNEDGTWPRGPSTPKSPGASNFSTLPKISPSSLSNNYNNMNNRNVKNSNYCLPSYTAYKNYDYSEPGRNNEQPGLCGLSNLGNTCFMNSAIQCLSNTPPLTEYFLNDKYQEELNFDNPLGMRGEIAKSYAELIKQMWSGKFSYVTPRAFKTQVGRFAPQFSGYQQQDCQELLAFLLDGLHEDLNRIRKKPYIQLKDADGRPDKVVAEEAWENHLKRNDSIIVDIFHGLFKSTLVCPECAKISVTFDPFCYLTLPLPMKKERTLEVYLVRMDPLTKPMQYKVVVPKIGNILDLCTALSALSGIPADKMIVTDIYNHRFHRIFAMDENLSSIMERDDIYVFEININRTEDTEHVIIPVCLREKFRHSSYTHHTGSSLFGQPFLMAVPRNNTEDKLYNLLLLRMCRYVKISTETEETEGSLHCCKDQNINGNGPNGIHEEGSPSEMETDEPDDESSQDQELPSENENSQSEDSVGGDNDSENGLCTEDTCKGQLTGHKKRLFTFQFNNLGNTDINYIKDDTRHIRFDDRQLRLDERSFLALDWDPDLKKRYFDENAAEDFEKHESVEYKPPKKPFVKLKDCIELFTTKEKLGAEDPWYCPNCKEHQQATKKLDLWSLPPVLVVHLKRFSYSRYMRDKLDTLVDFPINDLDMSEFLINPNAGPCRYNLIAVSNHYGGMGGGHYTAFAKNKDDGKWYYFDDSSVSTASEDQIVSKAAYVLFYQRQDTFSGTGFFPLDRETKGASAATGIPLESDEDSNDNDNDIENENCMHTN
Outline: as §1

[10] = molecular target: USP16 (UniProt Q9Y5T5)
Sequence of USP16 (Q9Y5T5 whole entry, looked up): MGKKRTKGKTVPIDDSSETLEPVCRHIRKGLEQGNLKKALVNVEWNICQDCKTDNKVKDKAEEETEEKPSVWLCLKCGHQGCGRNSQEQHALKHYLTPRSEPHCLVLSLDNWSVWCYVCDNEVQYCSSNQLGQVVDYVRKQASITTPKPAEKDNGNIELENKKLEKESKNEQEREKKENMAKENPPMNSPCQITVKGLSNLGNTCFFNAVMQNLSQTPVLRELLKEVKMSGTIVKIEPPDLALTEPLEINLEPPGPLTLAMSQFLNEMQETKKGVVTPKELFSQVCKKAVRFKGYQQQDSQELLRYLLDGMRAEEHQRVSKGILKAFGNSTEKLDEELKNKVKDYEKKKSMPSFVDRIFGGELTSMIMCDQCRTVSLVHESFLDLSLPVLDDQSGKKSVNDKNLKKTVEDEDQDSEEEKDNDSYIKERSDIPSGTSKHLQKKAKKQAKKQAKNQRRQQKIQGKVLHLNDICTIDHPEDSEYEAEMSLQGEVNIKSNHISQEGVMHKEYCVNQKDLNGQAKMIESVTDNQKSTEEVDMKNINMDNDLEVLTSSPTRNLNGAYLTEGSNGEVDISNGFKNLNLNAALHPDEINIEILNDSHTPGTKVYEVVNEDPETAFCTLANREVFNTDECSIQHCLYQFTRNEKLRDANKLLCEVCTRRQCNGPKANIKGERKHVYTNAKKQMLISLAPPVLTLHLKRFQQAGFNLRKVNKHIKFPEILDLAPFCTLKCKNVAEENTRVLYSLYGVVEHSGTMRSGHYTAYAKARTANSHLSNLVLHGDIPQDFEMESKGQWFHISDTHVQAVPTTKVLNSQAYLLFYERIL
Outline: as §1

Structure (SMILES): O=C(CCl)N1CCc2ccccc2C(O)C1 (stereo not given)
- log2 ratio of Biotin-Ahx-Ub-VS probe labelling [1]: -0.357
- log2 ratio of Biotin-Ahx-Ub-VS probe labelling [2]: -1.21 (active)
- log2 ratio of Biotin-Ahx-Ub-VS probe labelling [3]: 0.137
- log2 ratio of Biotin-Ahx-Ub-VS probe labelling [4]: -0.212
- log2 ratio of Biotin-Ahx-Ub-VS probe labelling [5]: -1.58 (active)
- log2 ratio of Biotin-Ahx-Ub-VS probe labelling [6]: -0.197
- log2 ratio of Biotin-Ahx-Ub-VS probe labelling [7]: -0.317
- log2 ratio of Biotin-Ahx-Ub-VS probe labelling [8]: -0.14
- log2 ratio of Biotin-Ahx-Ub-VS probe labelling [9]: -0.392
- log2 ratio of Biotin-Ahx-Ub-VS probe labelling [10]: 0.132
